The values below come from the supplement of paper PMC6992640.

The test has as its system WHIM2 (cells of a triple-negative basal-like breast cancer xenograft). Description: cell viability of combination (% of vehicle); higher = less cytotoxic. The following applies: 1 µM; 72 h; partner dose: 10 nM. On the procedure: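 PDX cells were treated for 72 h with each drug at 1 µM plus afatinib (10 nM; 1 µM for WHIM30). Luciferase viability is expressed as percent of vehicle.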
As to `COc1cc(C(=O)O)ccc1NC(=O)C1NC(CC(C)(C)C)C(C#N)(c2ccc(Cl)cc2F)C1c1cccc(Cl)c1F` (configuration not stated) + CN(C)C/C=C/C(=O)Nc1cc2c(Nc3ccc(F)c(Cl)c3)ncnc2cc1O[C@H]1CCOC1 [Afatinib], the “cell viability of combination” value was 44.7.
`O=C(C=Cn1cnc(-c2cc(C(F)(F)F)cc(C(F)(F)F)c2)n1)NNc1cnccn1` + CN(C)C/C=C/C(=O)Nc1cc2c(Nc3ccc(F)c(Cl)c3)ncnc2cc1O[C@H]1CCOC1 [Afatinib]: the “cell viability of combination” value worked out at 41.9.
The value for `CC(CCC(=O)O)C1CCC2C3CCC4CC(O)CCC4(C)C3CCC12C` (configuration not stated) [Lithocholic Acid] + CN(C)C/C=C/C(=O)Nc1cc2c(Nc3ccc(F)c(Cl)c3)ncnc2cc1O[C@H]1CCOC1 [Afatinib] was 40.5; that for `CCCCCOc1ccc(-c2ccc(-c3ccc(C(=O)N[C@H]4C[C@@H](O)[C@@H](O)NC(=O)[C@@H]5[C@@H](O)[C@@H](C)CN5C(=O)[C@H]([C@@H](C)O)NC(=O)[C@H]([C@H](O)[C@@H](O)c5ccc(O)cc5)NC(=O)[C@@H]5C[C@@H](O)CN5C(=O)[C@H]([C@@H](C)O)NC4=O)cc3)cc2)cc1` [Anidulafungin] + CN(C)C/C=C/C(=O)Nc1cc2c(Nc3ccc(F)c(Cl)c3)ncnc2cc1O[C@H]1CCOC1 [Afatinib] was 43.
With `Cl.O.O=C1Cc2cc(CCN3CCN(c4nsc5ccccc45)CC3)c(Cl)cc2N1` [Ziprasidone hydrochloride monohydrate] + CN(C)C/C=C/C(=O)Nc1cc2c(Nc3ccc(F)c(Cl)c3)ncnc2cc1O[C@H]1CCOC1 [Afatinib], the “cell viability of combination” value was found to be 45.2.
The value for `COC(=O)C12CCC(C)(C)CC1C1C(=O)C=C3C4(C)C=C(C#N)C(=O)C(C)(C)C4CCC3(C)C1(C)CC2` (configuration not stated) [Bardoxolone methyl] + CN(C)C/C=C/C(=O)Nc1cc2c(Nc3ccc(F)c(Cl)c3)ncnc2cc1O[C@H]1CCOC1 [Afatinib] was 30.4.
Next, `CCCCc1oc2ccccc2c1C(=O)c1cc(I)c(OCCN(CC)CC)c(I)c1.Cl` [Amiodarone HCl] + CN(C)C/C=C/C(=O)Nc1cc2c(Nc3ccc(F)c(Cl)c3)ncnc2cc1O[C@H]1CCOC1 [Afatinib]: 57.7.
